{"source": "the supplement of paper PMC8728848", "experiment_in_all_cases": "glycan array binding signal (z-score within array); higher = stronger binding", "settings_in_all_cases": "glycan notation: IUPAC condensed, linker removed", "key": {"[1]": {"biological_target": "Gal(b1-4)GlcNAc(b1-3)Gal(b1-4)GlcNAc(b1-3)Gal(b1-4)GlcNAc(b1-3)Gal(b1-4)GlcNAc(b1-2)[Gal(b1-4)GlcNAc(b1-3)Gal(b1-4)GlcNAc(b1-3)Gal(b1-4)GlcNAc(b1-3)Gal(b1-4)GlcNAc(b1-6)]Man(a1-6)[Gal(b1-4)GlcNAc(b1-3)Gal(b1-4)GlcNAc(b1-3)Gal(b1-4)GlcNAc(b1-3)Gal(b1-4)GlcNAc(b1-2)Man(a1-3)]Man(b1-4)GlcNAc(b1-4)[Fuc(a1-6)]GlcNAc", "method_in_brief": "(§1)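 Glycan array binding is given as a within-array Z-score, which can be read as non-binding when negative. The arrays, 3228 of them, came from the Consortium for Functional Glycomics database and were retained only where the protein sequence was available. Z-scores were averaged across arrays of the same protein sequence at different concentrations or buffers and across linkers.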"}, "[2]": {"biological_target": "Gal(b1-4)GlcNAc(b1-3)Gal(b1-4)GlcNAc(b1-3)Gal(b1-4)GlcNAc(b1-3)Gal(b1-4)GlcNAc(b1-3)Gal(b1-4)GlcNAc(b1-2)Man(a1-3)[Gal(b1-4)GlcNAc(b1-3)Gal(b1-4)GlcNAc(b1-3)Gal(b1-4)GlcNAc(b1-3)Gal(b1-4)GlcNAc(b1-3)Gal(b1-4)GlcNAc(b1-2)Man(a1-6)]Man(b1-4)GlcNAc(b1-4)GlcNAc", "method_in_brief": "as §1"}, "[3]": {"biological_target": "Gal(b1-4)GlcNAc(b1-3)Gal(b1-4)GlcNAc(b1-3)Gal(b1-4)GlcNAc(b1-3)Gal(b1-4)GlcNAc(b1-3)Gal(b1-4)GlcNAc(b1-2)Man(a1-3)[Gal(b1-4)GlcNAc(b1-3)Gal(b1-4)GlcNAc(b1-3)Gal(b1-4)GlcNAc(b1-3)Gal(b1-4)GlcNAc(b1-3)Gal(b1-4)GlcNAc(b1-2)Man(a1-6)]Man(b1-4)GlcNAc(b1-4)[Fuc(a1-6)]GlcNAc", "method_in_brief": "as §1"}, "[4]": {"biological_target": "Gal(b1-4)GlcNAc(b1-3)Gal(b1-4)GlcNAc(b1-3)Gal(b1-4)GlcNAc(b1-3)Gal(b1-4)GlcNAc(b1-3)Gal(b1-4)GlcNAc(b1-2)[Gal(b1-4)GlcNAc(b1-3)Gal(b1-4)GlcNAc(b1-3)Gal(b1-4)GlcNAc(b1-3)Gal(b1-4)GlcNAc(b1-3)Gal(b1-4)GlcNAc(b1-6)]Man(a1-6)[Gal(b1-4)GlcNAc(b1-3)Gal(b1-4)GlcNAc(b1-3)Gal(b1-4)GlcNAc(b1-3)Gal(b1-4)GlcNAc(b1-3)Gal(b1-4)GlcNAc(b1-2)Man(a1-3)]Man(b1-4)GlcNAc(b1-4)[Fuc(a1-6)]GlcNAc", "method_in_brief": "as §1"}, "[5]": {"biological_target": "Gal(b1-4)GlcNAc(b1-3)Gal(b1-4)GlcNAc(b1-3)GalNAc", "method_in_brief": "as §1"}, "[6]": {"biological_target": "Gal3S(b1-3)GalNAc", "method_in_brief": "as §1"}, "[7]": {"biological_target": "Gal3S(b1-4)Glc6S", "method_in_brief": "as §1"}, "[8]": {"biological_target": "Gal3S(b1-4)[Fuc(a1-3)]GlcNAc", "method_in_brief": "as §1"}, "[9]": {"biological_target": "Gal6S(b1-3)GlcNAc", "method_in_brief": "as §1"}, "[10]": {"biological_target": "GalNAc(b1-3)Gal(a1-6)Gal(b1-4)Glc", "method_in_brief": "as §1"}, "[11]": {"biological_target": "GlcA(b1-6)Gal", "method_in_brief": "as §1"}, "[12]": {"biological_target": "GlcNAc(b1-2)Man(a1-3)[GlcNAc(b1-2)Man(a1-6)]Man(b1-4)GlcNAc(b1-4)GlcNAc", "method_in_brief": "as §1"}, "[13]": {"biological_target": "GlcNAc(b1-2)[GlcNAc(b1-4)]Man(a1-3)[GlcNAc(b1-4)][GlcNAc(b1-2)Man(a1-6)]Man(b1-4)GlcNAc(b1-4)GlcNAc", "method_in_brief": "as §1"}, "[14]": {"biological_target": "GlcNAc(b1-2)[GlcNAc(b1-4)]Man(a1-3)[GlcNAc(b1-4)][GlcNAc(b1-2)[GlcNAc(b1-6)]Man(a1-6)]Man(b1-4)GlcNAc(b1-4)GlcNAc", "method_in_brief": "as §1"}, "[15]": {"biological_target": "GlcNAc(b1-2)[GlcNAc(b1-6)]Man(a1-6)[GlcNAc(b1-2)Man(a1-3)]Man(b1-4)GlcNAc(b1-4)GlcNAc", "method_in_brief": "as §1"}, "[16]": {"biological_target": "GlcNAc(b1-3)Gal(b1-4)GlcNAc(b1-3)Gal(b1-4)GlcNAc(b1-3)Gal(b1-4)GlcNAc(b1-2)[GlcNAc(b1-3)Gal(b1-4)GlcNAc(b1-3)Gal(b1-4)GlcNAc(b1-3)Gal(b1-4)GlcNAc(b1-6)]Man(a1-6)[GlcNAc(b1-3)Gal(b1-4)GlcNAc(b1-3)Gal(b1-4)GlcNAc(b1-3)Gal(b1-4)GlcNAc(b1-2)Man(a1-3)]Man(b1-4)GlcNAc(b1-4)[Fuc(a1-6)]GlcNAc", "method_in_brief": "as §1"}, "[17]": {"biological_target": "GlcNAc(b1-3)Gal(b1-4)GlcNAc(b1-3)Gal(b1-4)GlcNAc(b1-3)Gal(b1-4)GlcNAc(b1-3)Gal(b1-4)GlcNAc(b1-2)Man(a1-3)[GlcNAc(b1-3)Gal(b1-4)GlcNAc(b1-3)Gal(b1-4)GlcNAc(b1-3)Gal(b1-4)GlcNAc(b1-3)Gal(b1-4)GlcNAc(b1-2)Man(a1-6)]Man(b1-4)GlcNAc(b1-4)[Fuc(a1-6)]GlcNAc", "method_in_brief": "as §1"}, "[18]": {"biological_target": "GlcNAc(b1-3)Gal(b1-4)GlcNAc(b1-3)Gal(b1-4)GlcNAc(b1-3)Gal(b1-4)GlcNAc(b1-3)Gal(b1-4)GlcNAc(b1-2)[GlcNAc(b1-3)Gal(b1-4)GlcNAc(b1-3)Gal(b1-4)GlcNAc(b1-3)Gal(b1-4)GlcNAc(b1-3)Gal(b1-4)GlcNAc(b1-6)]Man(a1-6)[GlcNAc(b1-3)Gal(b1-4)GlcNAc(b1-3)Gal(b1-4)GlcNAc(b1-3)Gal(b1-4)GlcNAc(b1-3)Gal(b1-4)GlcNAc(b1-2)Man(a1-3)]Man(b1-4)GlcNAc(b1-4)[Fuc(a1-6)]GlcNAc", "method_in_brief": "as §1"}, "[19]": {"biological_target": "GlcNAc(b1-3)[GlcNAc(b1-6)]GlcNAc", "method_in_brief": "as §1"}, "[20]": {"biological_target": "Man(a1-2)Man(a1-2)Man(a1-3)[Man(a1-2)Man(a1-6)[Man(a1-3)]Man(a1-6)]Man(b1-4)GlcNAc(b1-4)GlcNAc", "method_in_brief": "as §1"}, "[21]": {"biological_target": "Man(a1-2)Man(a1-6)[Man(a1-3)]Man(a1-6)[Man(a1-2)Man(a1-2)Man(a1-3)]Man(b1-4)GlcNAc(b1-4)GlcNAc", "method_in_brief": "as §1"}, "[22]": {"biological_target": "Man(a1-3)[Man(a1-6)]Man(a1-6)[Man(a1-2)Man(a1-3)]Man(b1-4)GlcNAc(b1-4)GlcNAc", "method_in_brief": "as §1"}, "[23]": {"biological_target": "Neu5Ac(a2-3)Gal(b1-3)[Fuc(a1-4)]GlcNAc(b1-3)Gal(b1-4)[Fuc(a1-3)]GlcNAc", "method_in_brief": "as §1"}, "[24]": {"biological_target": "Neu5Ac(a2-3)Gal(b1-4)GlcNAc(b1-2)Man(a1-3)[GlcNAc(b1-2)Man(b1-4)GlcNAc(b1-2)Man(a1-6)]Man(b1-4)GlcNAc(b1-4)GlcNAc", "method_in_brief": "as §1"}, "[25]": {"biological_target": "Neu5Ac(a2-3)Gal(b1-4)GlcNAc(b1-3)Gal(b1-4)GlcNAc(b1-3)GalNAc", "method_in_brief": "as §1"}, "[26]": {"biological_target": "Neu5Ac(a2-3)Gal(b1-4)[Fuc(a1-3)]GlcNAc", "method_in_brief": "as §1"}, "[27]": {"biological_target": "Neu5Ac(a2-3)[GalNAc(b1-4)]Gal(b1-4)GlcNAc", "method_in_brief": "as §1"}, "[28]": {"biological_target": "Neu5Ac(a2-6)Gal(b1-4)GlcNAc(b1-2)[Neu5Ac(a2-6)Gal(b1-4)GlcNAc(b1-6)]Man(a1-6)[Neu5Ac(a2-6)Gal(b1-4)GlcNAc(b1-2)Man(a1-3)][GlcNAc(b1-4)]Man(b1-4)GlcNAc(b1-4)GlcNAc", "method_in_brief": "as §1"}, "[29]": {"biological_target": "Neu5Ac(a2-8)Neu5Ac(a2-8)Neu5Ac(a2-3)Gal(b1-4)Glc", "method_in_brief": "as §1"}}, "note": "This is one part of a sample in which the strongest signals are shown more often than they occur."}
{"binder": "Gal 7 (Homo sapiens) (protein) MSNVPHKSSLPEGIRPGTVLRIRGLVPPNASRFHVNLLCGEEGGSDAALHFNPRLDTSEVVFNSKEGGSWGREERGPGVPFGRGQPFEVLIIASDDGFKAVVGDAQYHHFRHRLPLARVRLVEVGGDVQLDSVRIF", "values": [{"measurement": "glycan array binding signal (z-score)", "setting": "[1]", "result": 5.2}, {"measurement": "glycan array binding signal (z-score)", "setting": "[2]", "result": 4.95}, {"measurement": "glycan array binding signal (z-score)", "setting": "[3]", "result": 4.93}, {"measurement": "glycan array binding signal (z-score)", "setting": "[4]", "result": 5.14}, {"measurement": "glycan array binding signal (z-score)", "setting": "[5]", "result": -0.127}, {"measurement": "glycan array binding signal (z-score)", "setting": "[6]", "result": 0.538}, {"measurement": "glycan array binding signal (z-score)", "setting": "[7]", "result": 2.04}, {"measurement": "glycan array binding signal (z-score)", "setting": "[8]", "result": -0.312}, {"measurement": "glycan array binding signal (z-score)", "setting": "[9]", "result": -0.324}, {"measurement": "glycan array binding signal (z-score)", "setting": "[10]", "result": -0.319}, {"measurement": "glycan array binding signal (z-score)", "setting": "[11]", "result": -0.332}, {"measurement": "glycan array binding signal (z-score)", "setting": "[12]", "result": -0.324}, {"measurement": "glycan array binding signal (z-score)", "setting": "[13]", "result": -0.311}, {"measurement": "glycan array binding signal (z-score)", "setting": "[14]", "result": -0.33}, {"measurement": "glycan array binding signal (z-score)", "setting": "[15]", "result": -0.2}, {"measurement": "glycan array binding signal (z-score)", "setting": "[16]", "result": 5.04}, {"measurement": "glycan array binding signal (z-score)", "setting": "[17]", "result": 4.94}, {"measurement": "glycan array binding signal (z-score)", "setting": "[18]", "result": 5.06}, {"measurement": "glycan array binding signal (z-score)", "setting": "[19]", "result": -0.33}, {"measurement": "glycan array binding signal (z-score)", "setting": "[20]", "result": -0.333}, {"measurement": "glycan array binding signal (z-score)", "setting": "[21]", "result": -0.185}, {"measurement": "glycan array binding signal (z-score)", "setting": "[22]", "result": -0.158}, {"measurement": "glycan array binding signal (z-score)", "setting": "[23]", "result": -0.197}, {"measurement": "glycan array binding signal (z-score)", "setting": "[24]", "result": -0.355}, {"measurement": "glycan array binding signal (z-score)", "setting": "[25]", "result": -0.259}, {"measurement": "glycan array binding signal (z-score)", "setting": "[26]", "result": -0.305}, {"measurement": "glycan array binding signal (z-score)", "setting": "[27]", "result": -0.248}, {"measurement": "glycan array binding signal (z-score)", "setting": "[28]", "result": -0.274}, {"measurement": "glycan array binding signal (z-score)", "setting": "[29]", "result": -0.015}]}
